Several values for one entry are separate records, joined by “and”; a condition that tells them apart may be missing. Identical values can stand only once. Inconclusive results are not listed. Some structures have more than one record in an assay (separate samples or runs), and their calls can disagree. Activity calls are given as the source filed them. Rule for the calls, unless noted: active = hit-call score of the fitted dose curve at least 0.9, where 1 is the maximum; inactive = score below 0.9.
Legend:
[1] = CCTE_Simmons_MITO_basal_resp_rate: CCTE's HepG2 Seahorse XF Respirometric Screening Assay at Basal Respiratory State, Simmons Lab (AID 2284001); conditions: actives raise or lower the signal
Summary of the method: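 HepG2 cells were given test chemicals at 7 concentrations, 125 nM to 100 uM final, and oxygen consumption rate was read every 6 min (3 min mix, 3 min measure) over 72 min. Basal-phase OCR was fitted bidirectionally against DMSO.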

[2] = CCTE_Simmons_MITO_max_resp_rate: CCTE's HepG2 Seahorse XF Respirometric Screening Assay at Maximal Respiratory State [uncoupled], Simmons Lab (AID 2284002); conditions: actives raise or lower the signal
Summary of the method: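 Maximal respiration in HepG2 cells is recorded as OCR by Seahorse XF following FCCP injection. Compounds span 125 nM–100 uM final; activity is called in either direction against DMSO.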

[3] = CCTE_Simmons_MITO_inhib_resp_rate: CCTE's HepG2 Seahorse XF Respirometric Screening Assay at Inhibited Respiratory State [full ETC block], Simmons Lab (AID 2284006); conditions: actives raise or lower the signal
Summary of the method: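 HepG2 cells on Seahorse XF96; oxygen consumption measured after test compound, then FCCP, then rotenone/antimycin A injections over 72 min. Test chemicals at 7 concentrations, 125 nM–100 uM final. OCR fitted bidirectionally versus DMSO.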

[4] = CCTE_Simmons_MITO_viability: CellTiter-Glo Viability Assessment for CCTE's HepG2 Seahorse XF Respirometric Screening Assay [post-hoc], Simmons Lab (AID 2284007; active = hit-call score of the fitted dose curve at least 0.9, where 1 is the maximum;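 for AC50: cells exposed to chemical for 90 min before the ATP read; actives lower ATP signal relative to DMSO baseline meaning reduced viability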)
Summary of the method: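 HepG2 cells from the Seahorse XF respirometry run were exposed 90 min to a 7-point series, 125 nM–100 uM final, DMSO vehicle; ATP content then read by luciferase luminescence. Three biological replicates, technical singles; loss of signal fitted versus DMSO.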

[5] = CCTE_Shafer_MEA_acute_spike_number: CCTE's Neural Acute Assay for Total Number of Spikes, Shafer Lab (AID 2284008);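 for AC50: curve fitted for decrease in spike count so AC50 reflects inhibitors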
Summary of the method: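 Cortical neurons from rat, matured to DIV 13 or 15 on microelectrode arrays, are recorded at 37 C before and during 40-min exposure to 0.03-40 uM compound. Wells need >/= 10 active electrodes.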

[6] = CCTE_Shafer_MEA_acute_firing_rate_mean: CCTE's Neural Acute Assay for Mean Firing Rate, Shafer Lab (AID 2284009);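 note: analyzed for loss of signal so actives lower firing rate relative to DMSO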
Summary of the method: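 Read-out: well-mean spike rate (spikes/recording length/electrodes), % change from 40 min pre-dose baseline to 40 min with compound. Rat cortical cultures, DIV 13 or 15, 37 C; 0.03-40 uM; DMSO as negative control.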

[7] = CCTE_Harrill_HTTr_Viability_MCF7: CCTE's 6-hour Cell Viability Assessment for the High-Throughput Transcriptomics (HTTr) Platform, in MCF-7 cells cultured in DMEM + 10% fetal bovine serum, Harrill Lab (AID 2284010)
Summary of the method: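 Membrane integrity was scored by high-content imaging of propidium iodide dye exclusion after a 6 h exposure across an eight-point dilution series. Data were fitted bidirectionally relative to DMSO as negative control and baseline.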

[8] = CCTE_Harrill_HTTr_Apoptosis_MCF7: CCTE's 6-hour Apoptosis Assessment for the High-Throughput Transcriptomics (HTTr) Platform, in MCF-7 cells cultured in DMEM + 10% fetal bovine serum, Harrill Lab (AID 2284011)
Summary of the method: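 Cells are dosed with test chemicals at eight concentrations and imaged 6 hours later for caspase-3/7 activity using a green fluorogenic detection reagent. Activity is fitted in both directions against DMSO controls.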

[9] = CCTE_Harrill_HTTr_CellCount_MCF7: CCTE's Cell Proliferation Assessment for the High-Throughput Transcriptomics (HTTr) Platform, Harrill Lab (AID 2284012; active = hit-call score of the fitted dose curve at least 0.9, where 1 is the maximum;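 note: cells exposed to compound for six hours; intended direction is loss of nuclei count meaning fewer cells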)
Summary of the method: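 MCF-7 cells were exposed for 6 h to an eight-point dilution series; Hoechst-labeled nuclei were counted by high content imaging. Curves were fitted bidirectionally against DMSO as negative control and baseline, with signal loss indicating reduced cell count.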

[10] = target: Ratio of Nucleoli Translocation and Cytoplasm, AR (gene 367) (UniProt P10275); test: UPITT_HCI_U2OS_AR_TIF2_Nucleoli_Cytoplasm_Ratio_Agonist: University of Pittsburgh U2OS Androgen Receptor-Transcriptional Intermediary Factor 2 (AR-TIF2) Agonism High Content Imaging Assay for Ratio of Nucleoli Translocation and Cytoplasm (AID 2284000; active = hit-call score of the fitted dose curve at least 0.9, where 1 is the maximum;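 note: hits raise the red nucleolar to cytoplasm ratio above vehicle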)
Summary of the method: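 U2OS cells expressing RFP-tagged human AR and GFP-tagged TIF2 were imaged by high-content fluorescence microscopy. The endpoint is the ratio of nucleolar to cytoplasmic red fluorescence, fitted for gain of signal relative to DMSO. Concentration-response spanned 0.195 to 50 uM final (0.5% DMSO).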

Measured: AC50

Ratio of Nucleoli Translocation and Cytoplasm, AR (gene 367), sequence (P10275 whole entry, looked up): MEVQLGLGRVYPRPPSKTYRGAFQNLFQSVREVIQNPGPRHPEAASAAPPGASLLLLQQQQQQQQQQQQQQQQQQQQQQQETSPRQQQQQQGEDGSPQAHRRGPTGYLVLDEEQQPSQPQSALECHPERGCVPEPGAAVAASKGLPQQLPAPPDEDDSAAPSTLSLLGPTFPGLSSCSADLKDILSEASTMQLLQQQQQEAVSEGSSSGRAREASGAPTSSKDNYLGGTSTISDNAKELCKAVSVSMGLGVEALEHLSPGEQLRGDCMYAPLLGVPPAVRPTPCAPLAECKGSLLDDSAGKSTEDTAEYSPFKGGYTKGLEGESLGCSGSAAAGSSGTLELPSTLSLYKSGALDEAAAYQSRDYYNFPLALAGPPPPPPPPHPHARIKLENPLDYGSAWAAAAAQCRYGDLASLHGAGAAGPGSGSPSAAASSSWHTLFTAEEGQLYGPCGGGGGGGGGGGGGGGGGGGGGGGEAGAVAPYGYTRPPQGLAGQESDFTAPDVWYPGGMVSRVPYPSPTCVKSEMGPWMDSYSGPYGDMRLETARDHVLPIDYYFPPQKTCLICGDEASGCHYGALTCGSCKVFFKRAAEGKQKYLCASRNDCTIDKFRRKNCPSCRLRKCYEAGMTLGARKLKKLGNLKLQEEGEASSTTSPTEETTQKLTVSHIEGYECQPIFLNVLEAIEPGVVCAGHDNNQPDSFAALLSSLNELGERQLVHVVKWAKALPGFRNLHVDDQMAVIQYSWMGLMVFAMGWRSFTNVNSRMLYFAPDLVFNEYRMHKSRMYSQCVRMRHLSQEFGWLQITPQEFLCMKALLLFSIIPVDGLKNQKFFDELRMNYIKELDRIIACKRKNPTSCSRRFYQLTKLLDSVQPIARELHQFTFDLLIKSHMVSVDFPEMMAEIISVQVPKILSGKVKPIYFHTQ

CC1COC(Cn2cncn2)(c2ccc(Oc3ccc(Cl)cc3)cc2Cl)O1 (stereo not drawn)
inactive: [4] | [7] | [8] | [9]
active: [1] 6.1 µM | [2] 6.64 µM | [3] 6.05 µM | [5] 3.53 µM | [6] 3.53 µM

COP(=S)(OC)Oc1nc(Cl)c(Cl)cc1Cl
active: [4] 19.8 µM
not listed: [10]
inactive: all other assays above

C=CCC1=C(C)C(OC(=O)C2C(C=C(C)C)C2(C)C)CC1=O (stereo not drawn)
inactive: [4] | [5] | [6] | [7] | [8]
active: [1] 34.7 µM and 46.9 µM | [2] 36.2 µM and 53.5 µM | [3] 26 µM and 42.3 µM | [4] 5.17 µM

CS/C(C)=N/OC(=O)N(C)SN(C)C(=O)O/N=C(\C)SC
active: [10] 84.1 µM
inactive: [5] | [6] | [7] | [8] | [9]

OC(c1ccc(Cl)cc1)(c1cncnc1)c1ccccc1Cl (stereo not drawn)
active: [5] 0.792 µM | [6] 0.803 µM
not listed: [10]
inactive: all other assays above

Cc1cc(Cl)ccc1OCC(=O)O
inactive: [10] | [7] | [8]

N#CC(CCc1ccc(Cl)cc1)(Cn1cncn1)c1ccccc1 (stereo not drawn)
inactive: all assays above

CCCC1COC(Cn2cncn2)(c2ccc(Cl)cc2Cl)O1 (stereo not drawn)
active: [10] 89.2 µM | [1] 18.4 µM | [2] 33.7 µM | [4] 26.5 µM
not listed: [9]
inactive: all other assays above

CCc1nn(C)c(C(=O)NCc2ccc(C(C)(C)C)cc2)c1Cl
active: [1] 0.928 µM | [2] 0.496 µM | [4] 0.217 µM
inactive: [3] | [7] | [8]

N#Cc1nn(-c2c(Cl)cc(C(F)(F)F)cc2Cl)c(N)c1S(=O)C(F)(F)F (stereo not drawn)
active: [5] 10.3 µM and 9.11 µM | [6] 10.3 µM and 9.11 µM
inactive: all other assays above

CC(C)Oc1cc(-n2nc(C(C)(C)C)oc2=O)c(Cl)cc1Cl
inactive: all assays above

CON(C)C(=O)Nc1ccc(Cl)c(Cl)c1
active: [1] 26.8 µM
not listed: [9] | [10]
inactive: all other assays above

CCCCNC(=O)OCC#CI
active: [1] 14.3 µM | [2] 91.7 µM | [5] 10.2 µM | [6] 10.2 µM
not listed: [10]
inactive: all other assays above

COC(=O)N(OC)c1ccccc1COc1ccn(-c2ccc(Cl)cc2)n1
active: [1] 2.05 µM | [2] 1.7 µM | [3] 1.69 µM | [5] 0.0781 µM | [6] 0.0783 µM
inactive: [4] | [7] | [8]

Cc1ccc(-c2c(Cl)nc(C#N)n2S(=O)(=O)N(C)C)cc1
active: [1] 0.982 µM | [2] 34 µM
not listed: [9] | [10]
inactive: all other assays above

O=C(Nc1ccccc1)Nc1ccnc(Cl)c1
active: [1] 72.3 µM | [2] 50 µM
not listed: [5] | [6]
inactive: all other assays above

O=C(O)COc1nc(Cl)c(Cl)cc1Cl
inactive: [1] | [2] | [3] | [7] | [8] | [9]

COc1nc(NC(C)C)nc(NC(C)C)n1
inactive: [2] | [3] | [4] | [7] | [8]
active: [1] 32.6 µM

N#Cc1cc(Br)c(O)c(Br)c1
active: [1] 9.69 µM | [4] 10.8 µM
not listed: [5] | [6]
inactive: all other assays above

CC(C)(C)c1ccc(CSc2cnn(C(C)(C)C)c(=O)c2Cl)cc1
active: [1] 0.96 µM | [2] 0.655 µM | [3] 0.359 µM | [4] 0.411 µM | [5] 0.0249 µM | [6] 0.0249 µM
inactive: [7] | [8]

CO/C=C(/C(=O)OC)c1ccccc1Oc1cc(Oc2ccccc2C#N)ncn1
active: [1] 9.66 µM and 9.17 µM | [2] 6.48 µM and 5.12 µM | [3] 17.9 µM and 8.88 µM
not listed: [10]
inactive: all other assays above

C#CCOS(=O)OC1CCCCC1Oc1ccc(C(C)(C)C)cc1 (stereo not drawn)
inactive: [3] | [7] | [8] | [9]
active: [1] 15.5 µM | [2] 11.3 µM | [5] 9.46 µM | [6] 9.48 µM

CCCCNC(=O)n1c(NC(=O)OC)nc2ccccc21
inactive: [10] | [7] | [8] | [9]

CCCN(CCC)c1c([N+](=O)[O-])cc(S(N)(=O)=O)cc1[N+](=O)[O-]
active: [1] 30.7 µM | [2] 34 µM | [5] 4.91 µM | [6] 4.91 µM
inactive: [1] | [2] | [3] | [4] | [7] | [8] | [9]

CCOC(=O)CC(SP(=S)(OC)OC)C(=O)OCC (stereo not drawn)
inactive: [10] | [7] | [8] | [9]

O=C(O)c1nc(Cl)ccc1Cl
inactive: [5] | [6] | [7] | [8]

COC(=O)c1ccccc1C(=O)OC
inactive: [7] | [8]

CNC(=S)S
inactive: [7] | [8] | [9]

CCOP(=S)(OCC)SCn1c(=O)oc2cc(Cl)ccc21
inactive: [5] | [6] | [7] | [8] | [9]

C=CC1(C)OC(=O)N(c2cc(Cl)cc(Cl)c2)C1=O (stereo not drawn)
inactive: [7] | [8] | [9]

CC1=C(C(=O)Nc2ccccc2)SCCO1
inactive: [2] | [3] | [7] | [8] | [9]

CCON=C(CC)C1=C(O)CC(c2c(C)cc(C)cc2C)CC1=O (stereo not drawn)
inactive: [7] | [8]

CCNc1nc(Cl)nc(NCC)n1
inactive: [7] | [8] | [9]

Cc1c(F)c(F)c(COC(=O)C2C(/C=C(\Cl)C(F)(F)F)C2(C)C)c(F)c1F (stereo not drawn)
active: [5] 0.567 µM | [6] 0.581 µM
inactive: [7] | [8] | [9]

Oc1ccccc1-c1ccccc1
inactive: [1] | [2] | [3] | [7] | [8] | [9]

COC(=O)C(C)Oc1ccc(Oc2ccc(Cl)cc2Cl)cc1 (stereo not drawn)
inactive: [5] | [6] | [7] | [8] | [9]

CCCCOC(=O)c1ccccc1C(=O)OCCCC
inactive: [7] | [8]

CCNc1nc(Cl)nc(NC(C)C)n1
inactive: [5] | [6] | [7] | [8] | [9]

CCCCC(CC)COC(=O)c1ccccc1C(=O)OCC(CC)CCCC (stereo not drawn)
inactive: [7] | [8] | [9]

CCOc1cc(Oc2ccc(C(F)(F)F)cc2Cl)ccc1[N+](=O)[O-]
inactive: [7] | [8] | [9]

COc1cnc(OC)n2nc(NS(=O)(=O)c3c(OCC(F)F)cccc3C(F)(F)F)nc12
inactive: [7] | [8] | [9]

CCOC(=O)C(Cl)Cc1cc(-n2nc(C)n(C(F)F)c2=O)c(F)cc1Cl (stereo not drawn)
inactive: [7] | [8] | [9]

COC(=O)C=C(C)OP(=O)(OC)OC
inactive: [7] | [8] | [9]

Fc1ccc(Oc2ccnc3cc(Cl)cc(Cl)c23)cc1
inactive: [5] | [6] | [7] | [8]

CC(Oc1ccc(Cl)cc1Cl)C(=O)O (stereo not drawn)
inactive: [5] | [6] | [7] | [8]

CNC(=O)ON=CC(C)(C)SC
inactive: [5] | [6] | [7] | [8]

COc1ccc(C(c2ccc(OC)cc2)C(Cl)(Cl)Cl)cc1
inactive: [5] | [6] | [7] | [8] | [9]

CN(C)C(=S)SSC(=S)N(C)C
inactive: [7] | [8] | [9]

C=CCC1=C(C)[C@@H](OC(=O)[C@@H]2[C@@H](C=C(C)C)C2(C)C)CC1=O
inactive: [3] | [4] | [7] | [8]
active: [2] 47.4 µM | [5] 4.06 µM | [6] 4.06 µM

COP(N)(=O)SC (stereo not drawn)
inactive: [5] | [6] | [7] | [8]

CC(C)C1(C)N=C(c2nc3ccccc3cc2C(=O)O)NC1=O (stereo not drawn)
inactive: [7] | [8]

— PubChem BioAssay (EPA / NIEHS)
